From PubChem BioAssay (EPA / NIEHS)
Records with an inconclusive call do not appear. Calls of active or inactive are those of the source. Rule for the calls: active = hit-call score of the fitted dose curve at least 0.9, where 1 is the maximum; inconclusive = response in the unintended direction; inactive = score below 0.9.

These molecules were tested against Cytochrome P450 2C19 (Homo sapiens) (UniProt P33261) (assay: NVS_ADME_hCYP2C19: NovaScreen (NVS) CYP450-related Enzyme Activity (ADME) Assay for human CYP2C19 (AID 2283113);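 for AC50: potency for inhibition seen as loss of fluorescent signal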).
In short: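 Fluorescence intensity was measured 1 hour after chemicals were added to insect-cell-derived recombinant CYP2C19 with fluorogenic substrate. Decreased signal versus acetonitrile control was taken as reduced enzyme activity; initial testing used 10 uM in duplicate.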

SMILES	AC50	outcome
CCNS(=O)(=O)C(F)(F)C(F)(F)C(F)(F)C(F)(F)C(F)(F)C(F)(F)C(F)(F)C(F)(F)F	9.65 µM (active)	
C[C@]12C=CC3=C4CCC(=O)C=C4CC[C@H]3[C@@H]1CC[C@@H]2O	5.75 µM (active)	
Nc1ccc([N+](=O)[O-])cc1	6.15 µM (active)	
Nc1ccc(Cl)cc1N		inactive
Clc1ccc(C(c2ccc(Cl)cc2)C(Cl)Cl)cc1	4.79 µM (active)	
Nc1ccc(Cc2ccc(N)cc2)cc1	14.4 µM (active)	

The molecules below were run against human Acetylcholinesterase (AChE), ACHE (gene 43) (UniProt P22303) (assay: NVS_ENZ_hAChE: NovaScreen (NVS) Enzymatic Assay for human Acetylcholinesterase (AChE) (AID 2283129)).
In short: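 Cell-free colorimetric enzyme-activity assay; compounds read 0.33 hour after dosing, loss of signal vs DMSO baseline. Primary screen in duplicate at 25 uM single concentration, with active compounds retested in concentration series.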

Sequence of human Acetylcholinesterase (AChE), ACHE (gene 43) (P22303 whole entry, looked up): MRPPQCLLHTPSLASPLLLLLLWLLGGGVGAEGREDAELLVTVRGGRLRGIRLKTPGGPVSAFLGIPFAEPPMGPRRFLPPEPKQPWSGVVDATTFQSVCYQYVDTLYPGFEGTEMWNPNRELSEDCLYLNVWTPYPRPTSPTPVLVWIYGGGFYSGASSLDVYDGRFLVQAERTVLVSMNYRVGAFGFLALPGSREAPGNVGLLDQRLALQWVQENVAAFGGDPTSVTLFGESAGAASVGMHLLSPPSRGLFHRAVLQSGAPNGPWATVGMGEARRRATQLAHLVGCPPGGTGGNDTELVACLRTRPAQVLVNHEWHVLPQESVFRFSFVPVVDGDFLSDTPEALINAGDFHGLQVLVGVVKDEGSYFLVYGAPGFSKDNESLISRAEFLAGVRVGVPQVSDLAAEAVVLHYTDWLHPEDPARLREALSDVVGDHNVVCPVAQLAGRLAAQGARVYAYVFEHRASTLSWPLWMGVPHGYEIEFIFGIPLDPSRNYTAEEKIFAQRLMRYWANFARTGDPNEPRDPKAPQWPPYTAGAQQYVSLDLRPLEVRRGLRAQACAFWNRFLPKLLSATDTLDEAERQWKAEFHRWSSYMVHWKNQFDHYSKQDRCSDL

SMILES	outcome	AC50
CCCCC(CC)COC(=O)c1ccc(C(=O)OCC(CC)CCCC)c(C(=O)OCC(CC)CCCC)c1 (stereo unspecified)	inactive	
CNC(=O)Oc1cccc2c1OC(C)(C)C2		0.497 µM (active)
CCC[CH2][Sn]([Cl])([CH2]CCC)[CH2]CCC	inactive	
CCCCCOC(=O)c1ccccc1C(=O)OCCCCC	inactive	
Cc1ccc(N=C=O)cc1N=C=O		8.65 µM (active)
CCCCCCCCOC(=O)c1ccc(C(=O)OCCCCCCCC)c(C(=O)OCCCCCCCC)c1	inactive	

The molecules below were run against human AMP-activated Protein Kinase, alpha 1 (AMPKa1), PRKAA1 (gene 5562) (UniProt Q13131) (assay: NVS_ENZ_hAMPKa1: NovaScreen (NVS) Enzymatic Assay for human AMP-activated Protein Kinase, alpha 1 (AMPKa1) (AID 2283130)).
In short: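 Recombinant human AMPKα1 activity was measured cell-free by fluorescent substrate conversion with electrophoretic mobility-shift separation, 1 h after dosing. Duplicate single-point screening was at 25 uM; actives (≥30% inhibition) were retested in concentration-response up to 50 uM.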

Sequence of human AMP-activated Protein Kinase, alpha 1 (AMPKa1), PRKAA1 (gene 5562) (Q13131 whole entry, looked up): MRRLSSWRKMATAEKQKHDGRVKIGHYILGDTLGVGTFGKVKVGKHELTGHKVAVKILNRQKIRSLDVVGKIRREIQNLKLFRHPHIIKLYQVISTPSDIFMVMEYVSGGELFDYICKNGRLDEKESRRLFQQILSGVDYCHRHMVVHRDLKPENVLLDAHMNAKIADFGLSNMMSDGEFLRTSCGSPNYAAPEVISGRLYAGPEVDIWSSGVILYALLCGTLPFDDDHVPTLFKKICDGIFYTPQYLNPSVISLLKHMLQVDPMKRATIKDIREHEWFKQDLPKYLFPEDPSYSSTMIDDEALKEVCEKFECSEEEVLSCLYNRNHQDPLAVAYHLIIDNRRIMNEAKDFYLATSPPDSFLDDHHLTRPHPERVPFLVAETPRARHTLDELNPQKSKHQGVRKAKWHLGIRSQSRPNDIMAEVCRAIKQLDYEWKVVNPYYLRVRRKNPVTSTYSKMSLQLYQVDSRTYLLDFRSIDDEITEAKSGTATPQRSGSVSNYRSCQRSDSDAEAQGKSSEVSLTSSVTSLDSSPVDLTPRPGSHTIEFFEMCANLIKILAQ

SMILES	outcome
CCNS(=O)(=O)C(F)(F)C(F)(F)C(F)(F)C(F)(F)C(F)(F)C(F)(F)C(F)(F)C(F)(F)F	inactive
CCCCC(CC)COC(=O)c1ccc(C(=O)OCC(CC)CCCC)c(C(=O)OCC(CC)CCCC)c1 (stereo unspecified)	inactive
Oc1ccccc1Cl	inactive
O=C(Oc1ccc(Br)cc1)N1CCN2CCC1CC2	inactive

The molecules below were run against human Caspase 5 (CASP5), CASP5 (gene 838) (UniProt P51878) (assay: NVS_ENZ_hCASP5: NovaScreen (NVS) Enzymatic Assay for human Caspase 5 (CASP5) (AID 2283137)).
In short: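 Recombinant human caspase 5 expressed in E. coli, fluorogenic substrate, fluorescence read 2 h after dosing. Single-point 25 uM duplicate screen, then concentration-response to maximum 50 uM for actives; DMSO baseline.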

Sequence of human Caspase 5 (CASP5), CASP5 (gene 838) (P51878 whole entry, looked up): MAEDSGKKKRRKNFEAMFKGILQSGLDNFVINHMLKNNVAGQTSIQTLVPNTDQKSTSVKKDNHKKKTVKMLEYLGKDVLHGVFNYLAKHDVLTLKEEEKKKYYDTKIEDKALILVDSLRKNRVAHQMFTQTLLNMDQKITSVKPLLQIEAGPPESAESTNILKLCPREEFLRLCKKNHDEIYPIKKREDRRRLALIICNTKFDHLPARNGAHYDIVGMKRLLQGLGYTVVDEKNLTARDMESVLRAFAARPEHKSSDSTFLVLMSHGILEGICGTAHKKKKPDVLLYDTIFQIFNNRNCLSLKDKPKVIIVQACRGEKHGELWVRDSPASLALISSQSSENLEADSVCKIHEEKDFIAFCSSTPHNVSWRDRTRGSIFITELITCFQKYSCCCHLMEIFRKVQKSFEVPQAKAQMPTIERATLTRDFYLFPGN

SMILES	outcome	AC50
Cc1cccc(N)c1N	inactive	
Nc1ccc(Cl)cc1N	inactive	
Cc1ccc(N=C=O)cc1N=C=O	inactive	
CN(C)[C@@H]1C(=O)C(C(N)=O)=C(O)[C@@]2(O)C(=O)C3=C(O)c4c(O)cccc4[C@@](C)(O)[C@H]3C[C@@H]12		10.9 µM (active)
c1ccc(C2CO2)cc1 (stereo unspecified)	inactive	

Each molecule was assayed against human AKT serine/threonine Kinase 1 (AKT1), AKT1 (gene 207) (UniProt P31749) (assay: NVS_ENZ_hAKT1: NovaScreen (NVS) Enzymatic Assay for human AKT serine/threonine Kinase 1 (AKT1) (AID 2283138)).
In short: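 Recombinant human AKT1 with a specific substrate, product separated by electrophoretic mobility shift, read after 1 h. Compounds at 25 uM in duplicate, then concentration-response up to 50 uM for hits; inhibition relative to DMSO.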

Sequence of human AKT serine/threonine Kinase 1 (AKT1), AKT1 (gene 207) (P31749 whole entry, looked up): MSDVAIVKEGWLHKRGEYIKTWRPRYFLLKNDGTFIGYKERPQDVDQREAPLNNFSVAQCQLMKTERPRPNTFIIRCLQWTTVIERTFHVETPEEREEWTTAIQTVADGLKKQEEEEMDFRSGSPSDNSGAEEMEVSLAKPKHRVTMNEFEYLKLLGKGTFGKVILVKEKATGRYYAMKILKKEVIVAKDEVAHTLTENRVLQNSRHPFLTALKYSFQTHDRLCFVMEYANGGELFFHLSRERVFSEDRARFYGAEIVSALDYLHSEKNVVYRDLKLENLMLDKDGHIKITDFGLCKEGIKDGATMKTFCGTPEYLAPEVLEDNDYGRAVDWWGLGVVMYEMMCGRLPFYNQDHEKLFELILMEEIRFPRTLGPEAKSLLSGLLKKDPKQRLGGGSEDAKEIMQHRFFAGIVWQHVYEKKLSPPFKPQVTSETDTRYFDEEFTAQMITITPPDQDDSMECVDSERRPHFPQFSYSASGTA

SMILES	outcome
Clc1ccc(Cl)c(Cl)c1	inactive
CCNS(=O)(=O)C(F)(F)C(F)(F)C(F)(F)C(F)(F)C(F)(F)C(F)(F)C(F)(F)C(F)(F)F	inactive
c1ccc(NNc2ccccc2)cc1	inactive
O=P(OCCCl)(OCCCl)OCCCl	inactive
CC(C)N(Cc1ccccc1)C(=O)C(C)(C)C	inactive
